For 13 compounds, outcome and Potency results are on record in PubChem BioAssay (NCATS).

Results filed as inconclusive are left out. The source made the active and inactive calls. Calls come from the whole dose curve; as a rule, active = well fitted curve in the direction sought with a large enough effect; inconclusive = small, poorly fitted or top-dose-only effect, or another doubt; inactive = no such curve, though single readings can be large; an effect the other way counts as inactive or inconclusive.

Assay [1] is described as follows: HPAF-II 24hr Apoptosis Induction qHTS against the NCATS CANVASS Library (AID 1347356). In outline: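 Apoptosis induction in HPAF-II pancreatic cancer cells is measured as caspase-3/7 luminescence after a 24-hour exposure to compounds.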
Background: In qHTS, concentration-response curves come from the screen itself.

Assay [2] in a line: HEK293 18hr Apoptosis Induction qHTS against the NCATS CANVASS Library (AID 1347357). In short, it runs like this:
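HEK293 cells (500 per well, DMEM with 10% FBS) were treated with natural products, incubated 18 hours at 37 degrees C, then caspase-3/7 activity was read by Caspase-Glo luminescence after 15 min at room temperature.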

The nature of assay [3]: HPAF-II 12hr Apoptosis Induction qHTS against the NCATS CANVASS Library (AID 1347358). In outline:
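Apoptosis in HPAF-II pancreatic cancer cells is scored as caspase 3/7 luminescence following a 12-hour exposure to an 11-point compound series.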

The nature of assay [4]: HEK293 24hr Apoptosis Induction qHTS against the NCATS CANVASS Library (AID 1347359). In short, it runs like this: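 HEK293 cells, 500 per well, exposed to an 11-point compound series for 24 hours at 37 degrees C. Caspase 3/7 activity read by Caspase-Glo luminescence (DEVD substrate) after 15 min at room temperature.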
Assay [5] is described as follows: HPAF-II 18hr Apoptosis Induction qHTS against the NCATS CANVASS Library (AID 1347360). In outline:
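HPAF-II cells (500/well, DMEM + 10% FBS) were exposed to compounds for 18 hours at 37 degrees C. Caspase-3/7 activity was then read by Caspase-Glo 3/7 luminescence after 15 min at room temperature.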

A short description of assay [6]: HEK293 12hr Apoptosis Induction qHTS against the NCATS CANVASS Library (AID 1347361). In short, it runs like this:
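Read-out: Caspase-Glo 3/7 luminescence (DEVD substrate), 15 min RT. Preceded by 12 h compound exposure of HEK293, 500 cells/well, 11-pt qHTS titration; doxorubicin titration as control.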

The target of assay [7] is Luciferin 4-monooxygenase (Photinus pyralis) (UniProt P08659). Kind of assay: Firefly luciferase counterscreen qHTS: Assay Interference Panel against the NCATS CANVASS Library (AID 1347363). Note: series mostly up to about 57 µM. In short, it runs like this: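 Purified P. pyralis luciferase (0.04 ug/mL, 4x reagent) added to Tris-acetate buffer with 0.013 mM D-luciferin, 0.013 mM ATP and 13.3 mM Mg-acetate; compounds preincubated 15 min, then luminescence read after 5 min, RT.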

Assay [8] is described as follows: qHTS for ATAD5 Agonist screened against the NCATS CANVASS Library (AID 1347367).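 Note: luciferase reporter driven by ATAD5 which rises upon DNA damage.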 In short, it runs like this: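 HEK293T cells stably carrying an ATAD5-controlled luciferase reporter (2000 cells/well) attached for 5 hr, then received compounds in an 11-point series for 16hr at 37C. Luminescence was read after a 30 min room-temperature reagent step.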
The nature of assay [9]: J3T Cancer Cell Toxicity qHTS against the NCATS CANVASS Library (AID 1347371). Note: potency is the fitted concentration of half-maximal effect. In outline:
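Viability of the J3T glioma line from dog is scored by ATP luminescence after a 72 hr incubation with natural products.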

Assay [10] has as its target Nuclear receptor subfamily 1 group I member 3 (Homo sapiens) (UniProt Q14994). Put plainly: qHTS for Constitutive Androstane Receptor (CAR) Agonist screened against the NCATS CANVASS Library (AID 1347373).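 Note: every well also contained 1.5 µM PK11195 alongside the test compound.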 In outline:
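CAR agonism is scored as CYP2B6-promoter luciferase induction in a double-stable transfected HepG2 line, where 1.5uM PK11195 is included in each well. Compounds were tested over a 24hr exposure.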

A short description of assay [11]: qHTS for Hypoxia signaling pathway (HIF-1) agonists against the NCATS CANVASS Library (AID 1347375). In outline: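 Inducers of HIF-1 signaling were detected in ME-180 cells bearing an HRE-driven beta-lactamase reporter after 17 h compound exposure. Activity came from CCF4-AM FRET emission ratio (460/530 nm) in qHTS format.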
Assay [12] is described as follows: 10-beta competent E. coli microbial cell viability qHTS against the NCATS CANVASS Library (AID 1347376). Note: series mostly up to about 46 µM. In outline:
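Cytotoxicity toward competent E. coli is scored from cellular ATP content via BacTiter-Glo luminescence following overnight compound exposure at 37C, 5% CO2.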

Assay [13] can be described thus: Inflammasome Signaling qHTS Counterscreen: IL-1-beta AlphaLISA counterscreen against the NCATS CANVASS Library (AID 1347381).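 Note: cell-free check with purified IL-1β in medium and no THP-1 cells; series mostly up to about 57 µM.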 In short, it runs like this:
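To flag interference with the AlphaLISA read-out, a known amount of purified IL-1-beta (4 pg) replaced cell supernatant. Detection used anti-IL-1-beta acceptor beads, biotinylated antibody and streptavidin donor beads at room temperature.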

The nature of assay [14]: Cytotoxicity qHTS for assessment of Hepg2 cells membrane integrity screened against the NCATS CANVASS Library (AID 1347387). In short, it runs like this:
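Fluorescence proportional to lysed-cell number, from LDH leaking out of HepG2 cells exposed 5 hr at 37C to 0.59 nM - 46 uM compound (11-point qHTS), is measured after 10 min with CytoTox-ONE.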

The nature of assay [15]: Redox Reaction Profiling qHTS: Assay Interference Panel against the NCATS CANVASS Library (AID 1347401). Note: potency is the fitted concentration of half-maximal effect. In short, it runs like this: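 Compounds in 11-point series incubated with 5 uM resazurin and 200 uM DTT in 50 mM HEPES pH 7.3, 50 mM NaCl. Resorufin fluorescence (Ex 525/Em 598) read before and after 15 min in the dark.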

Sequence of Luciferin 4-monooxygenase (Photinus pyralis) (P08659 whole entry, looked up): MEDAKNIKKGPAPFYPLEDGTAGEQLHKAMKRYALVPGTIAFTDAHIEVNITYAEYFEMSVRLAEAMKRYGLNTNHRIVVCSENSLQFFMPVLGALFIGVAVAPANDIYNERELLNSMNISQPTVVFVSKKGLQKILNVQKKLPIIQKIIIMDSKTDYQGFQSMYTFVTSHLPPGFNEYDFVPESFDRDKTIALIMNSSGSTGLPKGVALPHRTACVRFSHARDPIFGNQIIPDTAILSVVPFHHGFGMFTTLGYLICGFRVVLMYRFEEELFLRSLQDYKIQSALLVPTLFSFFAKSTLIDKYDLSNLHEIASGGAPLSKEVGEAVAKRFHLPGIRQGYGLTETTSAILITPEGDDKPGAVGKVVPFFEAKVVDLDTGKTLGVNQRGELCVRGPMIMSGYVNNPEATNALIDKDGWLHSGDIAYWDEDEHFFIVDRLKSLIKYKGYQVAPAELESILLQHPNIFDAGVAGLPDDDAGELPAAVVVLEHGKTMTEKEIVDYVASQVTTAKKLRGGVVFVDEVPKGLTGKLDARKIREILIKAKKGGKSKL
Sequence of Nuclear receptor subfamily 1 group I member 3 (Homo sapiens) (Q14994 whole entry, looked up): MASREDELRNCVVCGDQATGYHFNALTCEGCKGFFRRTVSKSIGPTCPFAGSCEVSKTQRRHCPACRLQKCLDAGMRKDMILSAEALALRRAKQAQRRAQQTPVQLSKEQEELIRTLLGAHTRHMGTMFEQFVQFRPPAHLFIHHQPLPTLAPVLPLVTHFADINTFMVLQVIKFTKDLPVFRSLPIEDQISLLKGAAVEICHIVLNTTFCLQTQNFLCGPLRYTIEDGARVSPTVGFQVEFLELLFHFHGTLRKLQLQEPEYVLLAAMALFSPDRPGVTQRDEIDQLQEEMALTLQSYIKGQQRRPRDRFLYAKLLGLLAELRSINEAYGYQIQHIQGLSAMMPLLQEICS

On to `C=CC(C)(C)[C@@]12C[C@H]3C(=O)N/C(=C\c4cnc[nH]4)C(=O)N3[C@@H]1Nc1ccccc12`, for which the call in assay [1], in [2], in assay [3], in assay [4], in assay [5] and in assay [6] was inactive. Moreover, the call in assay [11], in assay [12], in assay [13] and in [14] was inactive. Also, the Potency result in assay [7], in assay [8], in assay [9], in [10] and in [15] was “inactive” throughout.
Regarding `C/C=C(\C)C(=O)O[C@@H]1[C@@H](O)[C@@H]2O[C@H]3[C@H](O[C@@H](CCCCC)CCCCCCC(=O)CCC(=O)OC[C@@H](O2)[C@H]1OC(=O)/C=C/c1ccccc1)O[C@H](C)[C@H](OC(C)=O)[C@@H]3O`, the call in [1], in assay [2], in [3], in assay [4], in assay [5] and in assay [6] was inactive. Further, the result in assay [11], in assay [12], in assay [13] and in [14] was inactive. Moreover, the Potency result in assay [7], in [8], in [9], in assay [10] and in assay [15] was “inactive” in each case.
Regarding `CO[C@@]12c3c(C)cc(O)c4c(=O)occ(c34)C(=O)[C@@H]1[C@]13COC(=O)c4c(O)cc(C)c(c41)C(=O)[C@H]2[C@@H]3OC(C)=O`, the compound was classed as inactive in assay [1], in assay [2], in assay [3], in assay [4], in assay [5] and in [6]. The compound was called inactive in assay [11], in [12], in assay [13] and in assay [14]. Also, the Potency result in [7], in assay [8], in assay [9], in assay [10] and in assay [15] was “inactive” each time.
In the case of `COC1C(O)C(C)OC(OC2C(Oc3cccc4c(O)c5c(=O)oc6ccc(C)c7c(=O)oc(c34)c5c67)OC(C)C(O)C2O)C1O` (stereo not drawn), the call in [1], in assay [2], in [3], in assay [4], in assay [5] and in [6] was inactive. The compound was called inactive in [12], in assay [13] and in assay [14]. Also, the Potency result in assay [7], in assay [8] and in assay [10] was “inactive” in each case. The results for the Potency in assay [9] and in [15] were 23.5 µM (active) and 2.15 µM (active), respectively.
Take `CCCC[C@@H](C)/C=C1/CN2CCC[C@H]2[C@@](C)(O)[C@@H]1O`: the compound was called inactive in assay [1], in assay [2], in [3], in [4], in assay [5] and in assay [6]. Also, the compound was called inactive in [11], in [12], in assay [13] and in assay [14]. For the same compound, the Potency entry in [7], in assay [8], in assay [9], in assay [10] and in [15] was “inactive” throughout.
Turning to `C=C(C)[C@H]1C(=O)c2c3c(cc4c5c(n1c24)[C@@]1(C)[C@@H](CC[C@H]2[C@](C)(/C=C/C=C(\C)C(=O)O)[C@@H](O)CC[C@@]21C)C5)C1=CC(C)(C)OC(C)(C)[C@H]1[C@@H]3O`, the result in assay [2], in assay [4], in assay [6], in assay [12] and in assay [13] was inactive. Moreover, the Potency result in [7], in [8], in assay [9] and in [10] was “inactive” throughout. Besides, in assay [15], the Potency was 19.2 µM (active).
With `CCC(=O)N[C@@H](C[C@H](C)C(Cl)(Cl)Cl)C(=O)N1C(=O)C=C(OC)[C@@H]1C[C@H](C)C(Cl)Cl`, the compound was classed as inactive in assay [1], in [2], in assay [3], in [4], in assay [5] and in [6]. Moreover, the result in assay [11], in assay [12], in assay [13] and in assay [14] was inactive. The Potency result in assay [7], in assay [8], in [9], in assay [10] and in assay [15] was “inactive” throughout.
For `CC[C@@H]1CN2CCC3(Nc4cccc(OC)c4C3=O)[C@@H]2C[C@@H]1/C(=C\OC)C(=O)OC` (stereo partly drawn), the result in assay [1], in [2], in assay [3], in [4], in [5] and in assay [6] was inactive. Moreover, the result in assay [11], in assay [12], in assay [13] and in assay [14] was inactive. For the same compound, the Potency entry in [7], in [8], in assay [9], in assay [10] and in assay [15] was “inactive” in each case.
For `COC1=C(C2=C(OC)C(=O)c3cc4c(c(O)c3C2=O)C(=O)O[C@H](C)C4)C(=O)c2c(cc3c(c2O)C(=O)O[C@H](C)C3)C1=O`, the result in assay [1], in [2], in [3], in assay [4], in assay [5] and in assay [6] was inactive. The call in assay [11], in [12], in assay [13] and in assay [14] was inactive. Besides, the Potency result in [8], in assay [9] and in assay [10] was “inactive” throughout. Further, the Potency in assay [15] is 1.14 µM (active).
Turning to `C/C=C/[C@@H]1[C@H]2C[C@@H](C)CC[C@@H]2C(C)=C[C@H]1C(=O)c1c(O)c(-c2ccc(O)cc2)c[nH]c1=O`, the call in assay [1], in assay [2], in assay [3], in assay [4], in [5] and in [6] was inactive. Moreover, the compound was called inactive in assay [11], in [12], in [13] and in [14]. Also, the Potency entry in assay [7], in [8], in assay [9], in assay [10] and in [15] was “inactive” throughout.
Take `C/C=C1/CN2CC[C@@]34c5ccccc5N(C)[C@@H]3[C@@H]2C[C@@H]1[C@H]4C(=O)OC`: the compound was classed as inactive in [1], in assay [2], in assay [3], in assay [4], in [5] and in assay [6]. The compound was classed as inactive in [11], in [12], in [13] and in [14]. The Potency entry in [7], in [8], in assay [9], in [10] and in [15] was “inactive” in each case.
In the case of `CC[C@@H]1CN2CCc3c([nH]c4cccc(OC)c34)[C@@H]2C[C@@H]1/C(=C\OC)C(=O)OC`, the compound was called inactive in assay [1], in assay [2], in assay [3], in assay [4], in assay [5] and in assay [6]. Also, the result in assay [11], in assay [12], in assay [13] and in assay [14] was inactive. Moreover, the Potency result in assay [7], in assay [8] and in assay [10] was “inactive” throughout.
On to `C/C=C1/CN2C3CC1C1=CCC(=O)N4c5ccccc5[C@@]3(C[C@@H]2C2=C[C@H]3C5CC6N(CC[C@@]67c6ccccc6N(C2=O)[C@@H]37)C/C5=C/C)[C@H]14` (stereo partly drawn), for which the call in assay [1], in assay [3], in assay [5], in [11], in assay [12] and in [13] was inactive. The outcome in assay [14] was inactive. Also, the Potency result in assay [7], in [8], in [10] and in [15] was “inactive” each time. The Potency in [9] was 23.5 µM (active).
